We go through nine compounds from PubChem BioAssay (NCATS).

Structures are written as SMILES. Inconclusive results are not listed. Where a call stands in place of a potency, no number is given. Activity calls are given as the source filed them. Calls follow the shape of the dose curve; as a rule, active = well fitted inhibition curve with a large enough effect; inconclusive = small, poorly fitted or top-dose-only effect; inactive = no such curve, though single readings can be large or run the other way. Where a SMILES comes first, the peptide text is derived from it.

The test deals with Zika virus NS2B-NS3 protease (linked construct). Nature of the test: Primary screen NINDS Rhodamine qHTS for Zika virus inhibitors (AID 1347160). Also: nearly all actives have a fitted effect of over 55% in size. Conditions: purified NS2B-NS3 protease, Rhodamine110 substrate fluorescence; series mostly up to 33.1 µM. The method in brief: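 Purified linked NS2B-NS3 protease (NS2B hydrophilic domain joined to NS3 protease by flexible linker), 25 nM in 10 mM Tris-HCl pH 8.0, 0.01% Tween 20. Compounds titrated, 15 min preincubation at room temperature; 1.5 microM Rhodamine110 substrate, FITC fluorescence change over 15 min.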
Take `COC(=O)C(CC1CCCC1)c1ccc(S(C)(=O)=O)cc1` (centres undefined): the Potency result was “inactive”.

Turning to `NC(N)=NCCC[C@H](NC(=O)c1sccc1NS(=O)(=O)c1cccc2nsnc12)C(=O)O`, the Potency entry is “inactive”.

Take `C=C(C(=O)OC)[C@]12O[C@@](C)(CC[C@@]3(O)/C(=C\C)C(=O)O[C@]3(C)C[C@@H]1OC(=O)C(CO)CN1CCCC1C(=O)O)CC2=O` (some centres undefined): the Potency entry is “inactive”.

With `CC1(C)[C@@H]2CC=C(CO[C@@H]3O[C@H](CO[C@@H]4OC[C@H](O)[C@H](O)[C@H]4O)[C@@H](O)[C@H](O)[C@H]3O)[C@H]1C2`, the Potency result is “inactive”.

With `CC(C)NC(=O)c1ccc(C#Cc2ccncc2)cn1`, the Potency entry was “inactive”.

In the case of `CC1CCC2(C(=O)O)CCC3(C)C(=CCC4C5(C)C[C@@H](O)[C@@H](O)C(C)(CO)C5CCC43C)C2C1(C)O` (some centres undefined), the Potency result is “inactive”.

Consider `O=C(O)C(Cc1ccccc1)NC(=O)C1CCCN1` (stereo not drawn) (H-Pro-Phe-OH; configuration not given here), for which the Potency result is “inactive”.

On to `CC1CCC2(C(=O)OC3OC(CO)C(O)C(O)C3O)CCC3(C)C(=CCC4C5(C)CCC(O)C(C)(CO)C5CCC43C)C2C1(C)O` (centres undefined), for which the Potency entry is “inactive”.

In the case of `Cc1onc(-c2c(Cl)cccc2Cl)c1CC(=O)NCc1ccc(OCC(F)(F)F)nc1`, the Potency result was “inactive”.
